A short description of assay [1]: blockers of polyQ-driven CASP3 activation – cell-based (AID 1583). The settings on record: polyglutamine-induced caspase-3 activation, cell assay; stronger effect = higher value;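 tested at 10 µM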.
Assay [2] can be described thus: yeast 75Q aggregation reduction – 75Q-TubU reporter (AID 1593). The settings on record: Yeast 75Q polyglutamine aggregation reporter.
A short description of assay [3]: restoration of touch response, mutant HTT neurons – whole organism, C. elegans mechanosensory neurons, N-terminal huntingtin (AID 1599). As to conditions: C. elegans polyQ-huntingtin mechanosensory neurons, stronger effect = higher value.
The nature of assay [4]: blockers of cytochrome c efflux from mitochondria – biochemical, purified mitochondria (AID 1603).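 Note: mouse liver mitochondria challenged with calcium chloride; signal normalized to the plate average as 100%.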 The settings on record: stronger effect = lower value.
Assay [5] is described as follows: polyglutamine aggregate formation blockers (AID 1604). As to conditions: polyglutamine-induced protein aggregation inhibition assay; stronger effect = higher value; tested at 2.5 µM.
Assay [6] can be described thus: glutamate transport activators, MN-1 cells, MN-1 cell line (AID 1612).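 Note: tested at 1 µM final; 0% = mean of DMSO vehicle wells on each plate; positive means more glutamate uptake than control and negative means less.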 As to conditions: MN-1 motor neuron cells, stronger effect = higher value.
Assay [7] can be described thus: 75Q-TubH aggregate inhibition, S. cerevisiae, yeast (AID 1616). The settings on record: S. cerevisiae 75Q-TubH polyglutamine aggregation suppression; stronger effect = higher value.
The nature of assay [8]: compounds altering viability of human ES cells (AID 493140; call rule not given here;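 note: cells exposed to compounds for four days before counting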). The settings on record: human embryonic stem cell survival screen; stronger effect = higher value.
A short description of assay [9]: signal quenchers or enhancers, Cy5 substrate/SSB – biochemical, NIH Clinical Collection, E. coli SSB, artefact control for HCV NS3 helicase inhibitor project (AID 743268; call rule not given here). As to conditions: Cy5-oligo bound E. coli SSB, fluorescence interference.
The test system of assay [10] is Hepatitis C virus NS3 helicase. Kind of assay: blockers of NS3h binding to DNA – biochemical, fluorescence polarization, NIH Clinical Collection, primary screen (AID 743270; call rule not given here). As to conditions: NS3 helicase binding to Cy5-dT15 DNA, stronger effect = higher value, concentration not given here.
Assay [11] addresses Single-stranded DNA-binding protein (Escherichia coli (strain K12)) (UniProt P0AGE0). Kind of assay: SSB-ssDNA binding inhibitors – biochemical, fluorescence polarization, NIH Clinical Collection, counter-screen for HCV NS3 helicase inhibitor project (AID 743271; in the data active = inhibition above about 28%). As to conditions: E. coli SSB-DNA binding, stronger effect = higher value, concentration not given here.
Assay [12] is described as follows: compounds distorting NS3 helicase fluorescence signal – biochemical, NIH Clinical Collection, artefact control for HCV NS3 helicase inhibitor project (AID 743272; call rule not given here;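 note: HCV NS3 helicase with a Cy5 labelled single stranded DNA probe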). As to conditions: fluorescence interference counterscreen, HCV NS3 helicase assay; stronger effect = lower value.
A short description of assay [13]: galactose survival enhancers in mitochondrial complex I cybrids – cell-based, galactose medium, ATP luminescence, primary screen (AID 1645843;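 active = z-score of at least 1.8 in each of two replicates, scored against plate mean and spread of sample wells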;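 note: positive z means more ATP and so rescue of galactose-driven cybrid death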). As to conditions: complex I mutant cybrid cells, 72 h, stronger effect = higher value.
The test system of assay [14] is R275C. Kind of assay: BK channel mutant inhibitors and activators – cell-based, U2OS BacMam, thallium flux, beta subunits, selectivity assay, profiling panel (AID 1259406).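 Note: initial slope of Thallos dye fluorescence rise after thallium is added; log ratio against the mean of 0.3% DMSO vehicle wells on the same plate.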 The settings on record: U2OS BacMam BK variants, at 30 µM.
In assay [15] the test system is R275C/beta1. The assay is described as above. As to conditions: U2OS BacMam BK variants, at 30 µM.
The subject of assay [16] is R275C/beta2Delta. Described as above. The settings on record: U2OS BacMam BK variants, at 30 µM.
Assay [17] relates to R275C/beta4. Described as above. As to conditions: U2OS BacMam BK variants, at 30 µM.
The test system of assay [18] is R275C/Slo1WT/beta2. The description is as above. As to conditions: U2OS BacMam BK variants, at 30 µM.
Assay [19] in a line: viability loss with induced miR-34 in A549 – imaging, A549 dox-inducible miR-34, nuclei and caspase counts, primary screen (AID 1347080). The settings on record: A549 miR-34 inducible, Hoechst nuclei count, 48 h; measured here: relative caspase fold change +Dox/-Dox.

Several values for one entry are separate records, joined by “and”; a condition that tells them apart may be missing. Equal values may be shown once. For some assays here: Entries with a potency or affinity are not part of this list. Activity calls are given as the source filed them.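 Rule for the calls, unless noted: active = thallium flux through the channel raised or lowered by more than 3 SD from vehicle-only wells, actives on both sides; inactive = the rest.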

Take `CC(CN1c2ccccc2Sc2ccccc21)N(C)C` (configuration not stated): the inhibition in [1] is -21.1%; in [10], -5% (inactive); in assay [11], 3.34% (inactive). The score in [2] turned out to be 1.87. The same compound came in with a rescue above control in assay [3] of 27.9. Moreover, the cytochrome c release ratio in assay [4] stood at 0.77. In [5], this compound had an inhibition of aggregation of 66.7%. The glutamate uptake change in assay [6] worked out at 9.05%. Also, in assay [7], the aggregation suppression score turned out to be 1.37. In assay [8], the survival is 1.42 (inactive). Also, the fluorescence ratio in assay [9] was 0.91 (inactive); in assay [12], 0.93 (inactive). For the same compound, the z-score in assay [13] is -1.14 (inactive) and -0.84 (inactive) and -0.715 (inactive). Moreover, the log fold change Tl+ flux in [14] was -0.00748 (inactive); in assay [15], 0.305 (active); in assay [16], 0.176 (active); in assay [17], 0.0949 (inactive); in assay [18], -0.0568 (inactive).
With `CN(C)CCOC(C)(c1ccccc1)c1ccccn1` (configuration not stated), the inhibition in assay [1] was 9.79%; in [10], -0.4% (inactive); in [11], -0.87% (inactive). The compound also had a score in [2] of 1.23. The rescue above control in assay [3] is -5.3. The cytochrome c release ratio in assay [4] was 0.7. The inhibition of aggregation in assay [5] was found to be 77%. Also, the glutamate uptake change in assay [6] came out at 7.08%. Besides, the aggregation suppression score in assay [7] is 1.46. Moreover, the survival in assay [8] was 6.42 (inactive). The fluorescence ratio in [9] is 1.04 (inactive); in [12], 1.06 (inactive). The z-score in assay [13] was 0.14 (inactive) and -0.05 (inactive) and 0.35 (inactive). Also, the log fold change Tl+ flux in [14] was -0.00524 (inactive); in [15] it was -0.0059 (inactive); in assay [16], -0.00567 (inactive); in assay [17], 0.0164 (inactive); in [18], 0.0279 (inactive).
For the compound `CCN(CC)CCOC(=O)c1ccc(N)cc1`, the inhibition in [1] is 9.09%; in [10] it was -3.18% (inactive); in [11], 0.29% (inactive). For the same compound, the score in assay [2] amounted to 1.48. For the same compound, in [3], the rescue above control was -15. In addition, the cytochrome c release ratio in assay [4] was found to be 1.16. This compound also gave an inhibition of aggregation in [5] of 23.9%. Moreover, in assay [6], the glutamate uptake change stood at 22.4%. This compound showed an aggregation suppression score in [7] of 1.46. Also, the survival in assay [8] was 15.7 (inactive). The fluorescence ratio in [9] was 1.06 (inactive); in assay [12] it was 0.92 (inactive). The z-score in assay [13] is 0.17 (inactive) and -0.015 (inactive). Further, the log fold change Tl+ flux was -0.00878 (inactive) in assay [14]; -0.0214 (inactive) in assay [15]; 0.0278 (inactive) in assay [16]; -0.0586 (inactive) in assay [17]; -0.013 (inactive) in [18].
With `NC(=O)N1c2ccccc2C=Cc2ccccc21`, the inhibition in [1] is 9.92%; in assay [10], -3.18% (inactive); in assay [11] it was -3.53% (inactive). In [2], this compound came in with a score of 1.24. In [3], this compound came in with a rescue above control of -11.1. In addition, in assay [4], the cytochrome c release ratio was 1.51. In assay [5], this compound showed an inhibition of aggregation of 83.1%. For the same compound, in assay [6], the glutamate uptake change was -6.72%. Besides, the aggregation suppression score in [7] came to 1.82. In addition, in assay [8], the survival is 26.6 (inactive). For the same compound, the values for the fluorescence ratio in [9] and in assay [12] were 1.03 (inactive) and 1.04 (inactive), respectively. For the same compound, the z-score in [13] was 0.21 (inactive) and 0.34 (inactive) and 0.265 (inactive). Further, the log fold change Tl+ flux was 0.0472 (inactive) in [14]; 0.00405 (inactive) in [15]; 0.0457 (inactive) in [16]; -0.0824 (inactive) in [17]; -0.0474 (inactive) in [18].
Regarding `Cc1nc2ccccn2c(=O)c1CCN1CCC(C(=O)c2ccc(F)cc2)CC1`, in assay [8], the survival was 8.08 (inactive). Further, the fluorescence ratio was 0.95 (inactive) in [9] and 0.93 (inactive) in assay [12]. Besides, the inhibition in assay [10] was 5.94% (inactive); in assay [11] it was 3.75% (inactive). In addition, the z-score in [13] was -1.02 (inactive) and -0.645 (inactive). Moreover, the log fold change Tl+ flux in assay [14] was -0.025 (inactive); in [15] it was -0.0266 (inactive); in assay [16] it was -0.0363 (inactive); in assay [17] it was -0.0285 (inactive); in assay [18], 0.00703 (inactive).
On to `CCOC(=O)[C@H](CCc1ccccc1)N[C@@H](C)C(=O)N1Cc2ccccc2C[C@H]1C(=O)O`, for which the inhibition in assay [1] was 20.2%; in assay [10], -8.64% (inactive); in assay [11] it was -0.48% (inactive). The score in assay [2] came out at 1.04. Moreover, the rescue above control in assay [3] came to 4.28. In addition, the cytochrome c release ratio in assay [4] was found to be 0.82. Further, the inhibition of aggregation in assay [5] was 37.2%. In assay [6], the glutamate uptake change was determined as 3.41%. Moreover, in assay [7], the aggregation suppression score was 1.35. For the same compound, the fluorescence ratio in [9] was 1.02 (inactive); in [12], 1.04 (inactive). Also, the fold change in assay [19] was 1.45 and 1.07 and 4.39. Further, the z-score in assay [13] is 0.72 (inactive) and 0.435 (inactive). For the same compound, the log fold change Tl+ flux was -0.00535 (inactive) in assay [14]; 0.0226 (inactive) in [15]; 0.0266 (inactive) in assay [16]; 0.0169 (inactive) in [17]; 0.0209 (inactive) in assay [18].
As to `O=C(CCCN1CC=C(n2c(=O)[nH]c3ccccc32)CC1)c1ccc(F)cc1`, the inhibition in assay [1] was -1.81%; in assay [10], -5.15% (inactive); in [11], -0.1% (inactive). For the same compound, the score in assay [2] came out at 1.12. The rescue above control in [3] was determined as 6.51. For the same compound, the cytochrome c release ratio in assay [4] was 1.19. The same compound showed an inhibition of aggregation in assay [5] of 63.6%. The glutamate uptake change in assay [6] came to 4.12%. Moreover, the aggregation suppression score in [7] was 1.21. For the same compound, the survival in assay [8] was 4.83 (inactive). Moreover, the values for the fluorescence ratio in assay [9] and in assay [12] were 0.99 (inactive) and 1 (inactive), respectively. The z-score in assay [13] was -0.69 (inactive). The log fold change Tl+ flux in [14] is 0.0212 (inactive); in assay [15] it was 0.0837 (active); in [16], 0.0699 (inactive); in [17] it was 0.00129 (inactive); in [18] it was 0.0371 (inactive).
Consider `CSc1ccc2c(c1)N(CCC1CCCCN1C)c1ccccc1S2` (configuration not stated), for which the values for the inhibition in assay [1], in assay [10] and in [11] were 43.3%, -5% (inactive) and 0.29% (inactive), respectively. The compound also displayed a score in assay [2] of 0.94. This compound registered a rescue above control in assay [3] of 0. Also, in assay [4], the cytochrome c release ratio was 0.4. Also, the inhibition of aggregation in assay [5] amounted to 7.32%. Also, the glutamate uptake change in assay [6] was -2.39%. This compound showed an aggregation suppression score in assay [7] of 0.91. For the same compound, in assay [8], the survival was 2.08 (inactive). The fluorescence ratio was 1.05 (inactive) in assay [9] and 0.85 (inactive) in assay [12]. Besides, the z-score in assay [13] is -1.38 (inactive) and -1.5 (inactive) and -2.41 (inactive). Also, the log fold change Tl+ flux in assay [14] is -0.424 (active); in assay [15], 0.517 (active); in assay [16], -0.136 (active); in assay [17], 0.753 (active); in [18], -0.146 (active).

Values taken from PubChem BioAssay.
